Insulin prom inh = TRM-6 insulin promoter activity inhibition. TRM-6 cells (human fetal islet line), insulin promoter-eGFP reporter, imaging; reporter expression induced with tamoxifen. inhibition, % at 2 µM. hit rate 0.9% among 130,000. AID 1273;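 active means inhibition above the mean plus 3 SD, with well images judged a real hit on visual review, cut at about 60% in these data, passing the limit was not always enough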
Lmaj promast = Leishmania major promastigote growth inhibition. Leishmania major promastigotes, resazurin fluorescence viability. inhibition, % at 10 µM. hit rate 9% among 200,000; in the data active means inhibition above about 50%;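 further: promastigotes grown with compound for 44 hours at 28 °C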
Ins promoter up = MIN6 insulin promoter up-regulation; z-score at 5 µM; AID 1625; hit rate 0.3% among 190,000; MIN6 insulin promoter-GFP reporter, high-content imaging; stronger effect = higher value;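 active means z-score above 3 at 5 µM with at least 500 cells counted in the well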
ROMK primary = modulates human ROMK potassium channel activity | hit rate 2% among 130,000 | P48048 | Tet-inducible ROMK, thallium flux fluorescence; actives lie on both sides | B-score at 10 µM;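 active means signal ratio slope over the read window, or its plate-corrected B-score, at least 3 SD from the plate mean, either direction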;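 further: B-score of the F/F0 ratio slope over 7 to 12 s after thallium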
Target sequence (P48048 whole entry, looked up): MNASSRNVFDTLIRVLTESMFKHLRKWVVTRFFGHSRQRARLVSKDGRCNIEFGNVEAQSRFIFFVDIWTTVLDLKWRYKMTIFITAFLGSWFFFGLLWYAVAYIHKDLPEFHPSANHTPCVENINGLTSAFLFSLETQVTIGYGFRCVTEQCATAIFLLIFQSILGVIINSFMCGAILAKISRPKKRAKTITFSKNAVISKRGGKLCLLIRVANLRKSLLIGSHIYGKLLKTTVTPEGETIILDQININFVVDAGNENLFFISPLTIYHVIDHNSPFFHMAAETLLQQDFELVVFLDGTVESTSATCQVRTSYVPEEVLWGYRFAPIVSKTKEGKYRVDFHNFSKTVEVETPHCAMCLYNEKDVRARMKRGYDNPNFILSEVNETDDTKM
KCC2 mod = modulators of human KCC2 chloride dependent transport; KCC2 cells, thallium flux FluoZin-2 fluorescence; B-score of Tl+ flux slope (higher = more flux/activation; lower = inhibition) at 10 µM; AID 1456; hit rate 2.2% among 190,000;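 active means thallium flux slope and its plate-corrected score both differing from the plate sample mean at a set confidence after two filtering rounds, in either direction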;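 further: slope of fluorescence scaled to starting intensity during 10 to 20 s after thallium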
WT yeast gro inh = growth inhibition of WT yeast, mitochondrial fusion screen | mitochondrial fusion phenotypic screen, WT strain | inhibition, % at 10 µM | hit rate 2.1% among 190,000 | AID 1362; in the data active means inhibition above about 58%; tested in S. cerevisiae
Active calls of the source: *; i = inactive; . = no result shown. An excerpt weighted towards active compounds, which were near 12% of everything screened.

SMILES	Insulin prom inh	Lmaj promast	Ins promoter up	ROMK primary	KCC2 mod	WT yeast gro inh
Cc1c(C(c2ccc([N+](=O)[O-])cc2)c2c(C)n(C)n(-c3ccccc3)c2=O)c(=O)n(-c2ccccc2)n1C	.	-4.6	4.14*	.	-0.135	5.3
Cc1ccc2nc(N3C(=O)C(O)=C(C(=O)c4ccco4)C3c3cccs3)sc2c1 (stereo not given)	30.0	5.5	0.99	-2.56*	.	-10.6
COC(=O)c1ccc(NC(=S)NC2CC3CCC2C3)cc1 (stereo not given)	25.5	73.1*	0.3	-1.46	-1.01	43.0
O=c1c2ccccc2c(-c2ccc(O)cc2)nn1-c1cccc(C(F)(F)F)c1	.	6.0	-0.32	.	-0.07	83.0*
CC(C(=O)NCCc1ccc(F)cc1)N1CCN(Cc2ccccc2)CC1 (stereo not given)	.	82.8*	0.14	-0.748	0.0635	44.9
O=C1c2cccc3cc([N+](=O)[O-])cc(c23)C(=O)N1c1ccccc1O	-240.0	98.2*	1.04	-1.49	-0.516	-2.3
Cn1cnnc1SCC(=O)c1cc2ccccc2oc1=O	30.0	-4.7	-0.75	.	0.618	18.6
CC(C)OP(=O)(OC(C)C)C(Nc1ccccc1)c1ccccc1C(F)(F)F (stereo not given)	3.6	94.5*	-0.42	0.114	-0.839	54.7
FC(F)(F)c1ccccc1NC(=S)NC1CCN(Cc2ccccc2)CC1	.	75.9*	1.15	-0.676	-0.596	-5.9
Cc1nnn(C23CC4CC(CC(C(=O)NN)(C4)C2)C3)n1	-325.0	-4.9	0.74	-0.0869	0.04	1.3
O=C(NCc1cccs1)c1nc2c(nnn2Cc2ccccc2Cl)c(=O)[nH]1	-7.0	-6.1	-0.33	.	-2.72*	-7.0
Cc1cc(C)c[n+](C(C)C(=O)c2ccc(-c3ccccc3)cc2)c1 (stereo not given)	26.7	67.4*	-2.76	.	-3.06	-0.4
CN(CC(=O)Nc1ccccc1Cl)CC(=O)Nc1c(F)cccc1F	.	-2.8	-0.38	0.397	0.0458	12.3
CSc1nc(-c2cccs2)c(C#N)c(=O)[nH]1	.	.	-0.21	.	-1.26	.
O=C(c1ccc(Cl)cc1)N1CCN(c2ccc([N+](=O)[O-])c(NCc3cccnc3)c2)CC1	-8.3	84.9*	.	.	.	.
CCNC(=O)COC(=O)c1ccc(NS(=O)(=O)c2ccc3c(c2)OCCO3)cc1	42.9	-7.3	0.19	-0.243	0.00985	2.6
N#CC(C#N)=Cc1cc2ccccc2nc1N1CCCCC1	59.4	82.1*	-0.09	-0.776	-0.576	-26.9
COc1ccc(Br)cc1CNC(=O)Nc1cccs1	-40.0	53.6*	-0.66	-0.996	0.761	-3.6
S=C(Nc1ccc2c(c1)OCO2)NC1CCN(Cc2ccccc2)CC1	i	97.5*	-0.16	.	-1.82	18.8
CSC1=NCCN1C(=O)C(C)Oc1ccccc1 (stereo not given)	.	1.9	-0.76	.	0.0959	8.2
O=C1CC(=C2c3ccccc3-c3ccccc32)C(=O)N1CCCCN1CCN(c2ccccc2)CC1	20.9	99.4*	.	0.251	0.635	21.9
COC(=O)[C@@H]1C(c2c(OC)cc(OC)cc2OC)=NO[C@H]1C(=O)OC	.	-3.4	-0.82	0.69	-1.22	-4.3
CCCC(=O)NC(=S)Nc1nc(-c2ccc(OC)cc2)cs1	8.8	0.2	-0.28	0.0828	2.8	0.5
CCn1cc(C(=O)OCC(=O)c2cc(C)n(-c3ccccc3)c2C)c(=O)c2ccc(C)nc21	-81.2	-3.9	0.29	-0.36	-0.782	-45.4
C=C(C)C1CC=C(CN2CC(C)OC(C)C2)CC1 (stereo not given)	21.4	87.6*	0.73	.	-0.536	10.1
SMILES	Insulin prom inh	Lmaj promast	Ins promoter up	ROMK primary	KCC2 mod	WT yeast gro inh
Cc1cccc(C(=O)Oc2ccc(/C=N/O)cc2)c1	-412.5	-0.3	.	.	-0.46	36.8
O=C(O)c1cccc(NC(=S)NC(=O)c2ccncc2)c1	.	-5.0	-0.44	-0.232	-0.0188	6.2
COc1ccnc(-n2cccc2C#N)c1C#N	.	-0.7	-0.35	.	0.165	-11.5
Cc1cc(C)nc(N/N=C2/CCCC/C2=C\c2ccccc2)n1	-58.3	99.8*	-1.86	-0.883	-1.51	30.4
O=C(N/N=C/c1cc2c(cc1Br)OCO2)c1c[nH]c2ccccc12	.	80.0*	0.21	-0.45	-0.348	-23.1
O=C(CSc1nc2c(c(=O)n1-c1ccc(Cl)cc1)SCC2)N1CCCC1	-17.4	-8.7	-0.75	-0.00521	-2.13	-2.0
COc1ccc(NS(=O)(=O)c2cccc(NC(=O)CCC(=O)c3cccs3)c2)cc1	0.0	-1.7	0.07	-0.846	-1.9	1.5
CCOC(=O)c1sc(NC(=O)c2sccc2C)cc1C	13.3	69.1*	3.1*	.	-1.77	27.0
COc1ccc(CCC(=O)OCC(=O)Nc2ccccc2OC(F)F)cc1OC	.	7.9	0.3	0.845	-0.513	7.6
CCN(c1ccccc1)S(=O)(=O)c1ccc(C(C(=O)OC)C(=O)OC)c([N+](=O)[O-])c1	.	99.0*	0.73	0.636	0.0128	-14.3
Cc1oc2ccc(O)c(CN3CCOCC3)c2c1C(=O)c1ccc(Cl)cc1	.	52.1*	0.07	.	4.23	-19.7
COc1ccc2[nH]c(=O)c(CN(Cc3cccs3)C(=S)Nc3ccccc3)cc2c1	-13.3	98.0*	-1.59	.	-0.0307	15.7
COc1cc2c(cc1OC)C(c1ccc(-c3ccc(Cl)c(Cl)c3)o1)=NCC2	-3.2	70.8*	-2.67	-0.779	.	75.2
Cc1cc(O)c(NC(=S)NC(=O)c2ccc(-c3ccc(Cl)cc3)o2)cc1C	22.2	-12.6	-0.11	.	.	76.9*
O=C1CCCC/C1=C\Nc1ccc(Cl)cn1	4.0	49.5	-0.02	.	1.59	10.2
O=C1COc2ccc3ccccc3c2CN1	-65.2	-2.1	-0.01	1.97	-0.0633	-6.7
CC(C)N1CC(O)=C(c2nc3ccccc3[nH]2)C1=N	-7.1	7.7	.	0.813	.	-13.4
c1cc(Nc2cccc3nccnc23)c2nccnc2c1	10.0	-0.7	-0.94	0.218	.	-13.7
COc1ccccc1NC(=O)CSc1nc(O)cc(=O)n1-c1ccccc1OC	25.0	-6.3	.	.	-0.0617	14.6
COc1ccc(NC(=O)c2ccc3c(=O)n(-c4ccc(OC)cc4OC)c(=S)[nH]c3c2)c(OC)c1	58.3	69.3*	-0.04	-0.523	0.326	7.4
Cc1ccccc1N(CC(=O)N/N=C/c1ccc(F)cc1)C(=O)c1ccccc1	-37.8	99.2*	-0.04	0.664	-0.153	5.4
Cc1cc(C(=O)Nc2ccccc2)oc1C	19.4	55.5*	-0.26	.	0.982	2.9
CCOC(=O)CSc1nc(Nc2ccc3c(c2)OCO3)c2ccccc2n1	16.2	56.2*	0.03	.	-1.45	19.3
O=C(CN1CCC(NC(=O)c2ccccc2F)CC1)Nc1ccc2c(c1)OCO2	.	-5.7	-0.08	.	.	-0.9
CCC/C(C)=N/NC(=O)c1ccccc1O	33.3	-8.2	0.05	.	0.11	15.7
COC1(OC)N=C(N)C2(C#N)C(c3ccc4c(c3)OCO4)C12C#N (stereo not given)	.	-0.9	-0.23	0.972	-0.117	17.8
